These results are taken from PubChem BioAssay (NCI).

Experiment in all cases: NCI-60 one-dose screen, 48 h (100 = growth as untreated, 0 = no growth, -100 = all killed)
Common to all, as to details: 10 µM unless noted

The subject of test [1] is NCI-H23 lung.
Test [2] concerns NCI-H226 lung.
Test [3] concerns NCI-H322M lung.
In test [4] the test system is HOP-62 NSCLC.
Test [5] concerns NCI-H460 lung.
The test system of test [6] is HOP-92 NSCLC.
Test [7] concerns NCI-H522 lung.
The test system of test [8] is A549/ATCC NSCLC.
In test [9] the test system is 786-0 renal.
Test [10] has as its system COLO 205 colon.

The panel holds about 83,000 compounds, 20% with a hit somewhere; the sample as a whole holds those more often.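 Negative percent growth values reflect cell death: -40 means 40% of the cells present at the start died, and -100 means all died.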 Values without a mark were called inactive. Active and inactive are the calls of the source. How the source made its calls: active means growth percent below 10; inactive means the rest.

In the case of `NC(=N\N=C/c1cccc([N+](=O)[O-])c1)/C(N)=N\N=C/c1cccc([N+](=O)[O-])c1`, the growth in test [1] is 78.4%; in [2], 64%; in [3], 110%; in test [4], 10.6%; in [5], -21.5% (active); in test [6], 73.9%. Further, the growth in test [7] was 66.9%; in [8] it was 15.6%; in [9], 109%; in [10], 19.4%.

As to `CC(=O)c1ccc(NCC(=O)Nc2ccccn2)cc1`, the growth was 96.4% in test [1]; 91.3% in [2]; 103% in test [3]; 98.7% in test [4]; 104% in test [5]; 103% in [6]. Further, the growth in test [7] was 107%; in [8], 104%; in test [9], 102%; in test [10] it was 103%.

Regarding `N#Cc1nc(C#N)c(Sc2ccccc2)c(Sc2ccccc2)c1Sc1ccccc1`, the growth in test [1] was -42.1% (active); in [2] it was 3.05% (active); in test [3], 23.9%; in test [4] it was -46% (active); in [5], -44.7% (active); in test [6], -31.7% (active). Further, the growth was -67.2% (active) in test [7], 3.65% (active) in test [8], -55.9% (active) in test [9] and -88.2% (active) in [10].

For `Cc1ccc(Nc2ccc(Nc3ccc(C)cc3)c3c2C(=O)c2cccc(O)c2C3=O)cc1`, the growth in [1] was 84.5%; in test [2], 73.1%; in [3] it was 108%; in test [4], 101%; in test [5], 88.3%; in [6], 70.4%. Further, the growth was 90.6% in test [7], 103% in test [8], 111% in [9] and 102% in [10].

For the molecule `C[C@H](NC(=O)[C@@H]1CSSC[C@@H](NC(=O)c2nc3ccccc3cc2O)C(=O)NCC(=O)N1C)c1ccccc1`, the growth in [1] is 38.6%; in [2], 60.5%; in [3], 76.7%; in test [4] it was 66.6%; in test [5], 6.55% (active); in [6], 51.6%. Besides, the growth in test [7] was 24.7%; in test [8] it was 42.9%; in [9] it was -37.2% (active); in test [10], -63.7% (active).

Consider `COc1ccc(NC(=O)CSc2nnc(-c3cc(-c4ccc(S(N)(=O)=O)cc4)nc4ccccc34)n2-c2ccccc2)cc1`, for which the growth in [1] was 102%; in test [2], 77.5%; in test [3], 93.8%; in test [4], 85.7%; in test [5], 91%; in test [6] it was 62.2%. The growth in test [7] is 78%; in [8], 90.9%; in [9] it was 88.4%; in [10] it was 95.5%.

With `COc1cc(/C=C/C(=O)c2c(C)nc3ccccc3c2C)ccc1OCCCN1CCN(C(=O)c2ccco2)CC1`, the growth in [1] is 58.1%; in test [2], 63.2%; in test [3], 91.8%; in test [4], 91.5%; in test [5] it was 98.2%; in test [6], 70%. For the same molecule, the growth is 57.7% in [7], 79% in test [8], 85.9% in [9] and 99.1% in test [10].

With `C#Cc1cccc(NC(=O)c2ccc(NC(=O)CCl)cc2)c1`, the growth in [1] was -55.2% [8.25 µM] (active); in [2], 8.52% [8.25 µM] (active); in test [3], 86.6% [8.25 µM]; in test [4], 10.7% [8.25 µM]; in test [5], -24.6% [8.25 µM] (active); in [6], -57.6% [8.25 µM] (active). Also, the growth in test [7] was -51.6% [8.25 µM] (active); in test [8], 59.1% [8.25 µM]; in test [9], -50.8% [8.25 µM] (active); in test [10] it was -66.9% [8.25 µM] (active).

Take `C=CC(=O)Nc1cccc(Oc2nccc(Nc3nnc(C4CC4)s3)n2)c1`: the growth in [1] is 97.1%; in test [2], 101%; in test [3], 105%; in [4], 110%; in test [5] it was 95.6%; in test [6], 66.1%. The growth is 86.8% in test [7], 103% in [8], 86.6% in test [9] and 107% in [10].

For `Cc1ccc(/C=C/c2c(C(=O)/C=C/c3ccc(C(F)(F)F)cc3)c(C)nc3ccccc23)cc1`, the growth is -31.3% (active) in test [1]; -46.1% (active) in test [2]; -1.68% (active) in test [3]; -37.2% (active) in [4]; -69.6% (active) in test [5]; -76% (active) in [6]. Besides, the growth in [7] is -10.5% (active); in test [8], 77.2%; in test [9], -74.9% (active); in test [10] it was -24.3% (active).

`Cc1cc(O)c(C2=NN(c3ccc(S(N)(=O)=O)cc3)C(c3ccccc3Cl)C2)cc1Cl` (stereo not given): the growth is 2.15% (active) in [1]; 38.7% in [2]; 48.3% in [3]; -6.9% (active) in [4]; -36.2% (active) in test [5]; 38.5% in [6]. Also, the growth was -56.1% (active) in test [7], 13% in test [8], -66.3% (active) in test [9] and -92.1% (active) in test [10].

As to `N#Cc1c2c(nn(-c3ccccc3)c1=O)C(O)=C([N+](=O)[O-])C(c1ccccc1)C2` (stereo not given), the growth in test [1] was 86%; in [2], 102%; in [3], 93.1%; in test [4], 78.3%; in test [5], 91.6%; in [6], 76%. Also, the growth was 77.8% in [7], 93.4% in [8], 58% in test [9] and 99.4% in test [10].

As to `CC(C)(C)C(CCc1ccc(Cl)cc1)N1CCN(C2CCCCC2)CC1` (stereo not given), the growth in test [1] is 47.5%; in test [2] it was 78.5%; in [3], 82.8%; in test [4], 47.5%; in [5], 25.2%; in test [6], 45.3%. The growth is 41% in test [7], 24.9% in test [8], 42.4% in test [9] and 33.7% in test [10].
